# Experimental data reported in PubChem BioAssay AID1159580 (chemical genetic matrix, 2015).
# Hit rate of the full screen: of about 5,500 compounds, about 2,000 (36%) were called active. Another 18% or so got no clear call; they are omitted. This is one part of the list. Unmarked numbers belong to inactive results. Rule as the data show it: active = normalized growth mostly below about 0.91 (no sharp cut-off); inconclusive = no clear call, values can overlap the other calls; inactive = mostly above about 0.92.
# Experiment: chemical genetic growth profiling, strain panel (AID 1159580);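 also: tested at 20 µM; growth read once vehicle control cultures reached saturation at 30 °C; 1 = growth at the plate median or of vehicle wells; lower values mean less growth of the strain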
# Conditions: S. cerevisiae deletion strains, growth OD
structure (smiles),measurement,setting,value
COc1cccc(-c2cc(=O)c3ccc(OC)cc3o2)c1,normalized growth,"locus YAL013W, strain DEP1, stronger effect = lower value",0.93
same,normalized growth,"locus YAL021C, strain ccr4, stronger effect = lower value",0.964
same,normalized growth,"locus YAL026C, strain drs2, stronger effect = lower value",0.936
same,normalized growth,"locus YAL030W, strain snc1, stronger effect = lower value",0.943
same,normalized growth,"locus YBL061C, strain skt5, stronger effect = lower value",0.929
same,normalized growth,"locus YBR009C, strain hhf1, stronger effect = lower value",0.891 (active)
same,normalized growth,"locus YBR021W, strain FUR4, stronger effect = lower value",0.942
same,normalized growth,"locus YBR023C, strain chs3, stronger effect = lower value",0.897 (active)
same,normalized growth,"locus YBR171W, strain sec66, stronger effect = lower value",0.916
same,normalized growth,"locus YBR229C, strain ROT2, stronger effect = lower value",0.959
same,normalized growth,"locus YBR231C, strain swc5, stronger effect = lower value",0.922
same,normalized growth,"locus YBR279W, strain paf1, stronger effect = lower value",0.944
same,normalized growth,"locus YCL011C, strain gbp2, stronger effect = lower value",0.938
same,normalized growth,"locus YCL016C, strain dcc1, stronger effect = lower value",0.96
same,normalized growth,"locus YCL061C, strain MRC1, stronger effect = lower value",0.944
same,normalized growth,"locus YCL069W, strain vba3, stronger effect = lower value",0.947
same,normalized growth,"locus YCR088W, strain abp1, stronger effect = lower value",0.938
same,normalized growth,"locus YDL005C, strain med2, stronger effect = lower value",0.973
same,normalized growth,"locus YDL035C, strain GPR1, stronger effect = lower value",0.922
same,normalized growth,"locus YDL040C, strain nat1, stronger effect = lower value",0.948
same,normalized growth,"locus YDL074C, strain BRE1, stronger effect = lower value",0.837
same,normalized growth,"locus YDL101C, strain DUN1, stronger effect = lower value",0.954
same,normalized growth,"locus YDL134C, strain PPH21, stronger effect = lower value",0.978
same,normalized growth,"locus YDL185W, strain tfp1, stronger effect = lower value",0.978
same,normalized growth,"locus YDL192W, strain arf1, stronger effect = lower value",1.04
same,normalized growth,"locus YDR001C, strain nth1, stronger effect = lower value",0.935
same,normalized growth,"locus YDR069C, strain doa4, stronger effect = lower value",0.96
same,normalized growth,"locus YDR101C, strain arx1, stronger effect = lower value",1.04
same,normalized growth,"locus YDR137W, strain rgp1, stronger effect = lower value",0.929
same,normalized growth,"locus YDR150W, strain NUM1, stronger effect = lower value",0.951
same,normalized growth,"locus YDR159W, strain sac3, stronger effect = lower value",0.921
same,normalized growth,"locus YDR162C, strain NBP2, stronger effect = lower value",0.926
same,normalized growth,"locus YDR195W, strain ref2",1.05
same,normalized growth,"locus YDR297W, strain sur2, stronger effect = lower value",0.955
same,normalized growth,"locus YDR318W, strain mcm21, stronger effect = lower value",0.972
same,normalized growth,"locus YDR334W, strain swr1, stronger effect = lower value",0.943
same,normalized growth,"locus YDR335W, strain msn5, stronger effect = lower value",0.965
same,normalized growth,"locus YDR388W, stronger effect = lower value",1.04
same,normalized growth,"locus YDR392W, strain spt3, stronger effect = lower value",0.623 (active)
same,normalized growth,"locus YDR502C, strain sam2, stronger effect = lower value",1.04
same,normalized growth,"locus YEL003W, strain gim4, stronger effect = lower value",0.962
same,normalized growth,"locus YEL037C, strain rad23, stronger effect = lower value",0.952
same,normalized growth,"locus YEL061C, strain CIN8 (second series), stronger effect = lower value",0.958
same,normalized growth,"locus YEL061C, strain CIN8, stronger effect = lower value",0.964
same,normalized growth,"locus YER015W, strain faa2, stronger effect = lower value",0.953
same,normalized growth,"locus YER016W, strain bim1, stronger effect = lower value",0.952
same,normalized growth,"locus YER110C, stronger effect = lower value",1.16 [resistant] (active)
same,normalized growth,"locus YER111C, strain swi4, stronger effect = lower value",0.957
same,normalized growth,"locus YER155C, strain BEM2 (second series), stronger effect = lower value",0.699 (active)
same,normalized growth,"locus YER155C, strain BEM2, stronger effect = lower value",1.06
same,normalized growth,"locus YER167W, strain BCK2, stronger effect = lower value",0.907
same,normalized growth,"locus YFR010W, strain ubp6, stronger effect = lower value",0.961
same,normalized growth,"locus YGL078C, strain dbp3, stronger effect = lower value",1.05
same,normalized growth,"locus YGL086W, strain mad1, stronger effect = lower value",0.934
same,normalized growth,"locus YGL167C, strain pmr1, stronger effect = lower value",0.938
same,normalized growth,"locus YGL173C, strain kem1, stronger effect = lower value",0.966
same,normalized growth,"locus YGL227W, strain vid30, stronger effect = lower value",0.946
same,normalized growth,"locus YGL240W, strain doc1, stronger effect = lower value",0.837 (active)
same,normalized growth,"locus YGL248W, strain PDE1, stronger effect = lower value",0.946
same,normalized growth,"locus YGL253W, strain hxk2, stronger effect = lower value",0.903 (active)
same,normalized growth,"locus YGR078C, strain PAC10, stronger effect = lower value",0.945
same,normalized growth,"locus YGR135W, strain pre9, stronger effect = lower value",1.08
same,normalized growth,"locus YGR229C, strain SMI1, stronger effect = lower value",0.722 (active)
same,normalized growth,"locus YGR252W, strain gcn5, stronger effect = lower value",0.884
same,normalized growth,"locus YHR013C, strain ard1, stronger effect = lower value",0.852
same,normalized growth,"locus YHR027C, strain rpn1, stronger effect = lower value",0.968
same,normalized growth,"locus YHR030C, strain SLT2, stronger effect = lower value",0.82 (active)
same,normalized growth,"locus YHR079C, strain IRE1 (second series), stronger effect = lower value",1.08 [resistant] (active)
same,normalized growth,"locus YHR094C, strain hxt1, stronger effect = lower value",1.15 [resistant] (active)
same,normalized growth,"locus YHR129C, strain ARP1, stronger effect = lower value",1.03
same,normalized growth,"locus YHR142W, strain chs7, stronger effect = lower value",0.793 (active)
same,normalized growth,"locus YHR200W, strain rpn10, stronger effect = lower value",1.04
same,normalized growth,"locus YIL066C, strain RNR3, stronger effect = lower value",0.961
same,normalized growth,"locus YIL073C, strain SPO22, stronger effect = lower value",0.834
same,normalized growth,"locus YIL125W, strain kgd1, stronger effect = lower value",0.964
same,normalized growth,"locus YIR030C, strain dcg1, stronger effect = lower value",1.14 [resistant] (active)
same,normalized growth,"locus YJL092W, strain hpr5, stronger effect = lower value",0.954
same,normalized growth,"locus YJL095W, strain BCK1 (second series), stronger effect = lower value",0.916 (active)
same,normalized growth,"locus YJL095W, strain BCK1, stronger effect = lower value",0.656 (active)
same,normalized growth,"locus YJL115W, strain asf1, stronger effect = lower value",0.954
same,normalized growth,"locus YJL129C, strain trk1, stronger effect = lower value",0.95
same,normalized growth,"locus YJL134W, strain LCB3, stronger effect = lower value",0.965
same,normalized growth,"locus YJL154C, strain vps35, stronger effect = lower value",0.959
same,normalized growth,"locus YJL164C, strain tpk1, stronger effect = lower value",0.928
same,normalized growth,"locus YJL166W, strain qcr8, stronger effect = lower value",0.905
same,normalized growth,"locus YJL168C, strain set2, stronger effect = lower value",1.04
same,normalized growth,"locus YJL187C, strain SWE1 (second series), stronger effect = lower value",0.942
same,normalized growth,"locus YJL187C, strain SWE1, stronger effect = lower value",0.949
same,normalized growth,"locus YJR043C, strain POL32, stronger effect = lower value",0.866
same,normalized growth,"locus YJR075W, strain HOC1, stronger effect = lower value",0.994
same,normalized growth,"locus YKL009W, strain mrt4, stronger effect = lower value",0.828 (active)
same,normalized growth,"locus YKL068W, stronger effect = lower value",0.931 (active)
same,normalized growth,"locus YKL085W, strain MDH1 (second series), stronger effect = lower value",0.845 (active)
same,normalized growth,"locus YKL085W, strain MDH1, stronger effect = lower value",0.845 (active)
same,normalized growth,"locus YKL160W, strain elf1, stronger effect = lower value",0.933
same,normalized growth,"locus YKL190W, strain CNB1, stronger effect = lower value",0.952
same,normalized growth,"locus YKR001C, strain vps1, stronger effect = lower value",1.06
same,normalized growth,"locus YKR026C, strain gcn3, stronger effect = lower value",0.91 (active)
same,normalized growth,"locus YKR091W, strain srl3, stronger effect = lower value",0.958
same,normalized growth,"locus YLL001W, strain dnm1, stronger effect = lower value",0.922
same,normalized growth,"locus YLL026W, stronger effect = lower value",0.94
same,normalized growth,"locus YLL041C, strain sdh2, stronger effect = lower value",0.951
same,normalized growth,"locus YLR027C, strain aat2, stronger effect = lower value",0.934
same,normalized growth,"locus YLR039C, strain RIC1, stronger effect = lower value",0.983
same,normalized growth,"locus YLR058C, strain SHM2, stronger effect = lower value",0.999
same,normalized growth,"locus YLR102C, strain apc9, stronger effect = lower value",1.03
same,normalized growth,"locus YLR221C, strain rsa3, stronger effect = lower value",0.91
same,normalized growth,"locus YLR258W, strain gsy2, stronger effect = lower value",0.93
same,normalized growth,"locus YLR262C, strain YPT6 (second series), stronger effect = lower value",0.916
same,normalized growth,"locus YLR262C, strain YPT6, stronger effect = lower value",0.989
same,normalized growth,"locus YLR268W, strain sec22, stronger effect = lower value",0.994
same,normalized growth,"locus YLR320W, strain mms22, stronger effect = lower value",0.824 (active)
same,normalized growth,"locus YLR330W, strain CHS5, stronger effect = lower value",1.02
same,normalized growth,"locus YLR342W, strain FKS1 (second series), stronger effect = lower value",0.839
same,normalized growth,"locus YLR342W, strain FKS1, stronger effect = lower value",0.951
same,normalized growth,"locus YLR357W, strain rsc2, stronger effect = lower value",0.856
same,normalized growth,"locus YLR370C, strain arc18, stronger effect = lower value",0.948
same,normalized growth,"locus YLR371W, strain rom2, stronger effect = lower value",0.965
same,normalized growth,"locus YLR384C, strain iki3, stronger effect = lower value",0.962
same,normalized growth,"locus YLR418C, strain cdc73, stronger effect = lower value",0.948
same,normalized growth,"locus YML016C, strain PPZ1, stronger effect = lower value",0.998
same,normalized growth,"locus YML032C, strain rad52, stronger effect = lower value",0.954
same,normalized growth,"locus YML120C, strain ndi1, stronger effect = lower value",0.92
same,normalized growth,"locus YML124C, strain tub3, stronger effect = lower value",1.13 [resistant] (active)
same,normalized growth,"locus YMR058W, strain fet3, stronger effect = lower value",0.938
same,normalized growth,"locus YMR078C, strain ctf18, stronger effect = lower value",1.1 [resistant] (active)
same,normalized growth,"locus YMR125W, strain sto1, stronger effect = lower value",0.941
same,normalized growth,"locus YMR129W, stronger effect = lower value",0.971
same,normalized growth,"locus YMR205C, strain PFK2, stronger effect = lower value",0.871 (active)
same,normalized growth,"locus YMR223W, strain ubp8, stronger effect = lower value",1
same,normalized growth,"locus YMR231W, strain pep5, stronger effect = lower value",0.97
same,normalized growth,"locus YMR263W, strain SAP30, stronger effect = lower value",0.896
same,normalized growth,"locus YMR307W, strain GAS1, stronger effect = lower value",0.734
same,normalized growth,"locus YNL067W, strain RPL9B, stronger effect = lower value",0.944
same,normalized growth,"locus YNL071W, strain lat1, stronger effect = lower value",0.813 (active)
same,normalized growth,"locus YNL128W, strain TEP1, stronger effect = lower value",1.02
same,normalized growth,"locus YNL153C, strain GIM3, stronger effect = lower value",0.997
same,normalized growth,"locus YNL209W, strain ssb2, stronger effect = lower value",0.977
same,normalized growth,"locus YNL233W, strain BNI4, stronger effect = lower value",0.942
same,normalized growth,"locus YNL248C, strain rpa49, stronger effect = lower value",0.927
same,normalized growth,"locus YNL250W, strain rad50, stronger effect = lower value",0.969
same,normalized growth,"locus YNL271C, strain bni1, stronger effect = lower value",0.938
same,normalized growth,"locus YNL298W, strain CLA4, stronger effect = lower value",0.924
same,normalized growth,"locus YNL307C, strain MCK1, stronger effect = lower value",0.842 (active)
same,normalized growth,"locus YNL322C, strain KRE1 (second series), stronger effect = lower value",0.959
same,normalized growth,"locus YNL322C, strain KRE1, stronger effect = lower value",0.958
same,normalized growth,"locus YNR049C, strain mso1, stronger effect = lower value",0.953
same,normalized growth,"locus YNR052C, strain pop2, stronger effect = lower value",1.14 [resistant] (active)
same,normalized growth,"locus YOL006C, strain TOP1, stronger effect = lower value",0.659
same,normalized growth,"locus YOL012C, strain htz1",0.755
same,normalized growth,"locus YOL147C, strain pex11, stronger effect = lower value",1.08 [resistant] (active)
same,normalized growth,"locus YOR001W, strain rrp6, stronger effect = lower value",0.94
same,normalized growth,"locus YOR061W, strain CKA2, stronger effect = lower value",0.951
same,normalized growth,"locus YOR069W, strain VPS5, stronger effect = lower value",0.958
same,normalized growth,"locus YOR070C, strain gyp1, stronger effect = lower value",0.942
same,normalized growth,"locus YOR080W, strain dia2, stronger effect = lower value",0.947
same,normalized growth,"locus YOR083W, strain WHI5, stronger effect = lower value",0.91
same,normalized growth,"locus YOR106W, strain vam3, stronger effect = lower value",0.922
same,normalized growth,"locus YOR136W, strain idh2, stronger effect = lower value",1.18 [resistant] (active)
same,normalized growth,"locus YOR144C, strain elg1, stronger effect = lower value",1.18 [resistant] (active)
same,normalized growth,"locus YOR184W, strain ser1, stronger effect = lower value",0.959
same,normalized growth,"locus YOR265W, strain rbl2, stronger effect = lower value",0.942
same,normalized growth,"locus YOR270C, strain vph1, stronger effect = lower value",0.71 (active)
same,normalized growth,"locus YOR290C, strain snf2, stronger effect = lower value",0.84 (active)
same,normalized growth,"locus YOR316C, strain cot1, stronger effect = lower value",1.1 [resistant] (active)
same,normalized growth,"locus YPL051W, strain arl3, stronger effect = lower value",0.932
same,normalized growth,"locus YPL055C, strain LGE1, stronger effect = lower value",0.873
same,normalized growth,"locus YPL078C, strain atp4, stronger effect = lower value",0.91
same,normalized growth,"locus YPL106C, strain sse1, stronger effect = lower value",0.84 (active)
same,normalized growth,"locus YPL240C, strain hsp82, stronger effect = lower value",0.952
same,normalized growth,"locus YPL241C, strain CIN2, stronger effect = lower value",0.966
same,normalized growth,"locus YPR119W, strain clb2, stronger effect = lower value",1.03
same,normalized growth,"locus YPR141C, strain kar3, stronger effect = lower value",1
same,normalized growth,"locus YPR163C, strain tif3, stronger effect = lower value",1.03
same,normalized growth,"locus YPR167C, strain met16, stronger effect = lower value",1.04
same,normalized growth,"strain wtn01, stronger effect = lower value",1.05
